MBNL1 CUG block: MBNL1-poly(CUG) RNA binding inhibition; 0.036% of 280,000 active; TR-FRET MBNL1-His/biotin-(CUG)12 binding, 665/545 ratio; Q9NR56; Potency, µM (series often up to 57.5 µM), hits mostly inhibitors; active means well fitted inhibition curve with a large enough effect in the signal ratio, with a control signal flat, not every such curve was filed as active; inconclusive means small, poorly fitted or top-dose-only effect, or effect the other way, or a change in a side signal; inactive means no such curve, though single readings can be large or run the other way; the % refers to the signal ratio
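Ratiometric TR-FRET (665 over 545 nm, excitation 340 nm) tracks disruption of MBNL1-His/biotin-(CUG)12 complex after 60 min at room temperature, with compounds at 92 nM to 58 uM final.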
gsp antag: antagonists of gsp mutant (McCune-Albright syndrome); Potency, µM (top dose mostly 76.9 µM), usual class: inhibitors; 0.4% of 340,000 active; gsp-mutant cells, cAMP HTRF, 30 min; calls by dose curve; cell line not stated here;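 further: intracellular cAMP measured with PDE inhibitor Ro 20-1724 present during compound exposure; nearly all actives have a fitted effect of over 65% in size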
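G418-selected cells were plated in DMEM/10% FBS for 16-24 h at 37C, then treated with compounds plus the PDE inhibitor […] (300 uM solution added) for 30 min at 37C. Intracellular cAMP was measured by HTRF after 30 min lysis at room temperature.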
S-ASM inh: human S-ASM enzyme inhibition; Potency, µM (series often up to 57.5 µM), hits mostly inhibitors; P17405; placental ASM, HMU-PC fluorogenic substrate, 60 min; 0.006% of 340,000 active; active means well fitted inhibition curve with a large enough effect; inconclusive means small, poorly fitted or top-dose-only effect; inactive means no such curve, though single readings can be large or run the other way
Target sequence (P17405 47-631 limits assumed): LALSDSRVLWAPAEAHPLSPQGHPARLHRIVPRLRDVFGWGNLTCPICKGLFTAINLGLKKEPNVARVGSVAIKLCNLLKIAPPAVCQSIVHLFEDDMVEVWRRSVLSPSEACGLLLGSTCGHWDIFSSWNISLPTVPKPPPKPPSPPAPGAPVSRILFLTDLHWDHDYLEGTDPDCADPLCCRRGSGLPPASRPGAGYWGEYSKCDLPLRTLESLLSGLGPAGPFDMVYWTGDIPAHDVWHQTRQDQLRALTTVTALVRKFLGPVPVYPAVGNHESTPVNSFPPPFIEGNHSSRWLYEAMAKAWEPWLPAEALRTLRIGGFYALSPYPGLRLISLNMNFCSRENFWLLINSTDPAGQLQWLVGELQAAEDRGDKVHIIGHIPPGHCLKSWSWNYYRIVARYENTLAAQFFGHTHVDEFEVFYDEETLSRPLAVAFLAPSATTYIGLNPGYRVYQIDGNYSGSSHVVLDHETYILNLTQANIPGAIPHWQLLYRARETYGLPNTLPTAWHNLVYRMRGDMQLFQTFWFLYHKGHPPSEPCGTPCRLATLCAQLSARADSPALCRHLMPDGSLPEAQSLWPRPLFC
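Steps: dispense placental human ASM, pin compound, wait 10 min at room temperature, add HMU-PC0 substrate at 9 uM final, incubate 60 min at 37 °C, add stop solution raising pH to 10, read fluorescence.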
gsp agonist: activates gsp, the McCune-Albright syndrome mutation; gsp mutant cells, cAMP HTRF, 30 min; Potency, µM (highest dose often 76.9 µM), usual class: activators; 0.13% of 340,000 active; active means well fitted activation curve with a large enough effect; inconclusive means small, poorly fitted or top-dose-only effect, or another doubt; inactive means no such curve, though single readings can be large or run the other way; cell line not stated here;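 further: phosphodiesterase inhibitor Ro 20-1724 added with compounds to block cAMP breakdown; nearly all actives have a fitted effect of over 60% in size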
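Cells in DMEM/10% FBS with G418 were pretreated with compounds in DMSO plus […] (300 uM stock) for 30 min at 37C. cAMP was measured by HTRF (cAMP-d2 plus anti-cAMP antibody-K) after 30 min at room temperature.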
BCR signal inh: chronic active BCR signaling inhibition; ABC-DLBCL IkBa-CBG/CBR reporter, luminescence ratio, 4 h; Potency, µM (highest dose often 46.1 µM), actives largely listed as inhibitors; 0.05% of 340,000 active; AID 493014; active means well fitted inhibition curve with a large enough effect in the signal ratio, with a control signal flat, not every such curve was filed as active; inconclusive means small, poorly fitted or top-dose-only effect, or effect the other way, or a change in a side signal; the % refers to the signal ratio
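Compounds up to 46 uM were incubated four hours with TMD8 cells whose green CBG68 luciferase is fused to IkappaBalpha; red CBR luminescence normalised the signal, and concentration-effect curves were fitted to fusion, red and ratio data.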
Hits are given with their value; . = inactive; ? = inconclusive; / = not tested or not shown; [ ] = another dose, or the depositor's remark. Most compounds without a hit are left out; they make up all but 0.62% or so of the library.

SMILES	MBNL1 CUG block	gsp antag	S-ASM inh	gsp agonist	BCR signal inh
COc1cc(C(C)=O)ccc1OCC(=O)Nc1ccc(C)c(S(=O)(=O)N2CCCCCC2)c1	/	31.6µM	.	.	.
O=C1CCC(C(=O)N2CCN(c3ccccc3)CC2)CN1Cc1ccc(Cl)cc1 (stereo not given)	/	/	/	.	/
CCC[C@@H](NS(=O)(=O)c1ccc(C)cc1)C(=O)Oc1ccc2c3c(c(=O)oc2c1)CCC3	.	28µM	.	?	?
CC1=NN(Cc2ccccc2)C(=O)C1C(c1ccccc1)C(C#N)C#N (stereo not given)	.	.	.	.	?
C[C@@H]1CN([C@H](C)CO)C(=O)c2cc(Br)cnc2O[C@H]1CN(C)C(=O)c1ccccc1	/	/	/	.	/
CC(C)c1ccc(NC(=O)c2csnn2)cc1	.	.	.	.	?
Cc1ccc(Cc2c(-c3ccc(C#N)cc3)nc3ccc(Br)cn23)cc1	/	/	/	.	/
Cc1cccc(OCCn2c(-c3ccco3)nc3ccccc32)c1	.	35µM	.	.	.
CS(=O)(=O)Nc1ccc(C2=NN(C(=O)c3ccco3)C(c3ccccc3F)C2)cc1 (stereo not given)	.	28.2µM	.	.	?
CC(C)c1ccc(NC(=O)c2snc3ccc(Cl)cc23)cc1	.	28µM	.	.	.
Cc1ccc(-c2nn(-c3ccccc3)cc2/C=N/NC(=O)c2ccc(Br)o2)cc1	.	31.6µM	.	.	?
CC1CCN(C(=O)CN2C(=O)NC(c3ccccc3)(c3ccccc3)C2=O)CC1	/	.	.	.	.
CN(C)CCNc1ccc2ncn3c4ccc(O)cc4c(=O)c1c23	/	?	.	14.1µM	/
CCN(CC(=O)Nc1cccc(F)c1)Cc1nc2ccccc2c(=O)[nH]1	.	32µM	.	?	?
COc1cc2c(cc1OC)C(SC)=NC(C)(C)C2	?	.	.	.	16.4µM
Cc1ccc(NC(=O)c2ccccc2)cc1	.	.	.	.	?
N#CC(C#N)=NNc1ccc(S(=O)(=O)N2CCCCC2)cc1	?	25µM	.	.	?
COCCNCCCOc1ccc(C)cc1Br	.	35µM	.	.	.
CCC(=O)N(c1ccc(C(=O)O)cc1)c1nc(-c2ccc(OC)cc2)c(C)s1	.	25.1µM	.	?	?
COCCCn1c(C(=O)NCCC2=CCCCC2)cc2c(=O)n3ccccc3nc21	.	.	.	7.08µM	?
CCc1ccc(NC(=O)C(C)OC(=O)/C=C/c2ccc(O)c(OC)c2)cc1 (stereo not given)	/	.	.	.[15.4 µM]	20.6µM
Cn1c(=S)[nH]c2ccccc21	.	.	.	.	.
COc1ccc2c3c(c(=O)oc2c1)C1O[C@](c2ccsc2)(Cc2cc(C#N)ccc21)O3	.[11.5 µM]	/	/	/	.[9.22 µM]
Cc1ccnc(NS(=O)(=O)c2ccc(N3C(=O)c4ccccc4C3=O)cc2)n1	/	.	.	25µM	.
Cc1ccc(NC(=O)C2=C(c3ccccc3)S(=O)(=O)CCS2(=O)=O)cc1	.	28µM	.	.[15.4 µM]	?
SMILES	MBNL1 CUG block	gsp antag	S-ASM inh	gsp agonist	BCR signal inh
Cc1ccn2c(-c3csc(NCc4ccccc4)n3)c(C)nc2c1	.	39.8µM	.	.	.
COc1ccc(-c2ocnc2C(=O)N2CCN(Cc3cccnc3)CC2)cc1	.	.	.	.	.
Cc1onc(-c2ccccc2)c1-c1nc2ccccc2c(=O)o1	.	.	.	.[15.4 µM]	?
O=C(CN1CCN(C(=O)c2ccc(-c3nc4ccccc4s3)o2)CC1)Nc1ccccc1Cl	/	18µM	.	.[15.4 µM]	.
CCc1c(Cl)nc(N)nc1Nc1ccccc1Cl	/	.	.	.[15.4 µM]	/
CC[n+]1c(/C=C(\C)Nc2ccccc2)sc2ccccc21	/	.	.	.[15.4 µM]	.
Cc1csc(CNC(=O)C2CCC(=O)N(CCc3cccc(F)c3)C2)n1 (stereo not given)	.	.	.	?	.

From PubChem BioAssay
